14 compounds from the supplement of paper PMC6089552 can be followed below.

The test system of the assay is A673/TR/shEF. Briefly: cell viability (LOESS-normalised, relative to median of negative controls) (log2 ratio); higher = more viable cells (less compound effect), active = hit call of the paper (over 3 MAD below the median). Particulars: treatment time: 72 h. The procedure, abridged:
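For three days, A673/TR/shEF Ewing sarcoma cells in 384-well plates (1,500 per well) were treated with library compounds at two or more concentrations or with DMSO controls, after doxycycline had been added or withheld 24 h beforehand to induce EWS-FLI1 shRNA knockdown. Viability was read by CellTiter-Glo luminescence on an Envision reader. The data were LOESS-corrected per plate, divided by the median of negative controls and log2-transformed.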

The mark [1] stands for this setting: 0.25 µM, library screen: screen2, EWS-FLI1 expression: high (no doxycycline).
Setting [2] is: 0.25 µM, library screen: screen2, EWS-FLI1 expression: low (doxycycline-induced shRNA knockdown).
Where [3] appears, read: 2.5 µM, library screen: screen2, EWS-FLI1 expression: high (no doxycycline).
Where [4] appears, read: 2.5 µM, library screen: screen2, EWS-FLI1 expression: low (doxycycline-induced shRNA knockdown).
[5] abbreviates: 0.25 µM, library screen: screen1, EWS-FLI1 expression: high (no doxycycline).
[6] abbreviates: 0.25 µM, library screen: screen1, EWS-FLI1 expression: low (doxycycline-induced shRNA knockdown).
The mark [7] stands for this setting: 2.5 µM, library screen: screen1, EWS-FLI1 expression: high (no doxycycline).
The mark [8] stands for this setting: 2.5 µM, library screen: screen1, EWS-FLI1 expression: low (doxycycline-induced shRNA knockdown).

Structures are written as SMILES. Among all 3,200 compounds or so, about 300 (9.4%) showed activity. The sample as a whole holds a higher share of actives than the screen did.

Turning to `CC(O)C(C)OC(=O)[C@@H]1C[C@@H]2c3cccc4c3c(cn4C(C)C)C[C@H]2N(C)C1` (some centres undefined), the “cell viability (log2)” value is 0.174 (inactive) under setting [1], 0.171 (inactive) under setting [2], 0.12 (inactive) under setting [3] and 0.112 (inactive) under setting [4].
Consider `NCCc1cccc(O)c1`, for which the “cell viability (log2)” value is 0.0584 (inactive) under setting [5], 0.0834 (inactive) under setting [6], 0.0622 (inactive) under setting [7] and 0.0348 (inactive) under setting [8].
Take `CN1CC[C@@]2(C)c3cc(O)ccc3N(C)C12` (some centres undefined): the “cell viability (log2)” value is 0.117 (inactive) under setting [1], 0.0622 (inactive) under setting [2], 0.072 (inactive) under setting [3] and 0.0674 (inactive) under setting [4].
As for `CNNC`, the “cell viability (log2)” value reads like this: (0.025 µM, library screen: screen2, EWS-FLI1 expression: high (no doxycycline)) 0.186 (inactive); (0.025 µM, library screen: screen2, EWS-FLI1 expression: low (doxycycline-induced shRNA knockdown)) 0.0401 (inactive); under setting [5], 0.136 (inactive); under setting [6], 0.152 (inactive); under setting [1], 0.206 (inactive); under setting [2], 0.035 (inactive). In addition, the “cell viability (log2)” value was 0.115 (inactive) under setting [7]; 0.131 (inactive) under setting [8]; 0.112 (inactive) under setting [3]; 0.0817 (inactive) under setting [4]; 0.239 (inactive) (25 µM, library screen: screen2, EWS-FLI1 expression: high (no doxycycline)); 0.143 (inactive) (25 µM, library screen: screen2, EWS-FLI1 expression: low (doxycycline-induced shRNA knockdown)).
On to `Nc1ncnc2c1ncn2[C@@H]1O[C@H](COP(=O)(O)CP(=O)(O)OP(=O)([O-])[O-])[C@H](O)C1O.[Li+].[Li+]` (some centres undefined), for which the “cell viability (log2)” value runs as follows: under setting [1], 0.132 (inactive); under setting [2], 0.0925 (inactive); under setting [3], 0.106 (inactive); under setting [4], 0.143 (inactive).
As to `N[C@@H](Cn1ccc(=O)[nH]c1=O)C(=O)O`, the “cell viability (log2)” value by setting is: under setting [1], 0.256 (inactive); under setting [2], -0.00427 (inactive); under setting [3], 0.176 (inactive); under setting [4], 0.041 (inactive).
With `CNC(=O)O/N=C/C(C)(C)SC`, the “cell viability (log2)” value was 0.0387 (inactive) under setting [5], 0.0491 (inactive) under setting [6], 0.106 (inactive) under setting [7] and 0.0724 (inactive) under setting [8].
Consider `C[C@@H]1OC(=O)[C@H]2C[C@H]3CCCC[C@@H]3[C@@H](/C=C/[C@@H]3CCC[C@@H](C)N3C)[C@@H]12`, for which the “cell viability (log2)” value was 0.0803 (inactive) under setting [1], 0.0731 (inactive) under setting [2], 0.143 (inactive) under setting [3] and 0.0419 (inactive) under setting [4].
Consider `c1cncc(C2CCCCN2)c1` (centres undefined), for which the “cell viability (log2)” value is, setting by setting: under setting [5], 0.0408 (inactive); under setting [6], -0.0074 (inactive); under setting [7], 0.145 (inactive); under setting [8], 0.0957 (inactive).
Turning to `CC(C)=CCCC1(C)C=Cc2c(O)c3c(c(CC=C(C)C)c2O1)OC12C(CC4CC1C(C)(C)OC2(C/C=C(/C)C(=O)O)C4O)C3=O` (centres undefined), the “cell viability (log2)” value was 0.0661 (inactive) under setting [5], 0.00238 (inactive) under setting [6], 0.127 (inactive) under setting [7] and 0.0888 (inactive) under setting [8].
In the case of `COC(=O)/C(C)=C\CC12OC(C)(C)C3CC(C=C4C(=O)c5c(OC)c6c(c(CC=C(C)C)c5OC431)OC(C)(CCC=C(C)C)C=C6)C2=O` (centres undefined), the “cell viability (log2)” value runs as follows: under setting [5], 0.0497 (inactive); under setting [6], 0.135 (inactive); under setting [7], -4.2 (active); under setting [8], -3.74 (active).
In the case of `CC(C)=CCCC1(C)C=Cc2c(O)c3c(c(CC=C(C)C)c2O1)OC12C(=CC4CC1C(C)(C)OC2(CC=C(C)C(=O)O)C4O)C3=O` (centres undefined), the “cell viability (log2)” value by setting is: under setting [5], 0.1 (inactive); under setting [6], 0.0956 (inactive); under setting [7], -0.137 (active); under setting [8], 0.307.
For `CC(=O)Oc1c2c(c(CC=C(C)C)c3c1C(=O)C1=C[C@@H]4CC5C(C)(C)OC(C/C=C(\C)C(=O)O)(C4=O)[C@@]15O3)OC(C)(CCC=C(C)C)C=C2` (some centres undefined), the “cell viability (log2)” value under setting [5] was 0.0664 (inactive), the “cell viability (log2)” value under setting [6] is 0.0597 (inactive), the “cell viability (log2)” value under setting [7] is -0.0173 (inactive) and the “cell viability (log2)” value under setting [8] was 0.269 (inactive).
As for `CC(C)=CCC[C@]1(C)C=Cc2c(O)c3c(c(CC=C(C)C)c2O1)O[C@]12C(=C[C@@H]4C[C@H]1C(C)(C)O[C@@]2(C/C=C(/C)C(=O)O)C4=O)C3=O`, the “cell viability (log2)” value is -0.0514 (inactive) under setting [5], 0.129 (inactive) under setting [6], -1.16 (active) under setting [7] and -0.0142 (inactive) under setting [8].
